For six molecules, growth results are on record in PubChem BioAssay (NCI).

Experiment in all cases: NCI-60 one-dose screen, 48 h (100 = growth as untreated, 0 = no growth, -100 = all killed)
Holding throughout (details): 10 µM unless noted

For test [1], the system named is NCI-H23 lung.
Test [2] has as its system NCI-H226 lung.
Test [3] has as its system NCI-H322M lung.
Test [4] deals with HOP-62 NSCLC.
For test [5], the system named is NCI-H460 lung.
For test [6], the system named is NCI-H522 lung.
Test [7] deals with A549/ATCC NSCLC.
Test [8] relates to 786-0 renal.
The subject of test [9] is COLO 205 colon.
Test [10] deals with DU-145 prostate.
The subject of test [11] is K-562 leukemia.
Test [12] concerns MALME-3M melanoma.
Test [13] relates to RXF 393 renal.
In test [14] the test system is SF-268 CNS.
In test [15] the test system is SF-295 CNS.
Test [16] concerns SF-539 CNS.
Test [17] has as its system UACC-257 melanoma.
The subject of test [18] is M14 melanoma.
The subject of test [19] is HOP-92 NSCLC.
In test [20] the test system is MDA-MB-231 breast.

The structures appear in SMILES notation. The panel holds about 83,000 compounds, 20% with a hit somewhere; the sample as a whole holds those more often.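 Cells were grown in 96-well plates and exposed to the test compound at a single concentration for 48 hours; results are reported as percent growth, with values below 10 considered active.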 Unmarked numbers belong to inactive results. The source made the active and inactive calls.

As for `CC(C)CCNC(=O)N/C(N)=N/c1nc2ccccc2s1`, the growth in [1] was 46.9%; in test [2], 52.1%; in [3], 83.1%; in test [4] it was 73.6%; in test [5], 66.5%; in test [6], 54.2%. For the same molecule, the growth in [7] is 64.6%; in [8], 80.9%; in [9], 103%; in test [10], 66.4%; in test [11], 28.7%; in test [12] it was 77.1%. The growth in test [13] is 74.7%; in [14] it was 72%; in [15], 45.3%; in test [16], 56.8%; in [17] it was 35.5%; in test [18] it was 79.6%.
Turning to `COc1ccc(C(SCCNCc2cc(N(C)C)ccn2)(c2ccccc2)c2ccccc2)cc1`, the growth in test [1] is -10.7% (active); in test [2], 15.1%; in [3], 27.5%; in test [4], 10.9%; in test [19] it was -16.5% (active); in [6], -20.6% (active). The growth was 10.1% in [7]; -23.1% (active) in [8]; -78% (active) in test [9]; 7.05% (active) in [10]; -28.5% (active) in [11]; -91.4% (active) in test [12]. Besides, the growth in test [20] is -33.4% (active); in test [13] it was -21.4% (active); in [14], 22.1%; in test [15], -58.8% (active); in [16], -93% (active); in test [17], -20.9% (active). Also, the growth in test [18] is -46.3% (active).
Consider `Cc1ncsc1-c1ccc(CNC(=O)[C@@H]2C[C@@H](O)CN2C(=O)[C@@H](NC(=O)C2(F)CC2)C(C)(C)C)c(OCCOCCOCCOCCOc2nc(Nc3cc(S(C)(=O)=O)ccc3N[C@@H](c3cccc4c3OC(F)(F)O4)c3ncccc3Cl)nc(N3CCNCC3)n2)c1`, for which the growth in [1] is 85.3%; in test [2], 71.5%; in test [3] it was 82.3%; in [4], 90.6%; in test [5], 87.3%; in test [6], 100%. Also, the growth in [7] is 103%; in [8], 97.7%; in test [9], 89.8%; in [10] it was 69%; in [11], 23.1%; in test [12] it was 41.4%. The growth in test [13] is 65.3%; in [14] it was 65.7%; in test [15] it was 101%; in [16], 70.1%; in [17], 94.4%; in test [18], 97.5%.
For `COc1ccc(C2=NN(c3ccccc3)C(c3ccc(OCc4ccccc4)c(OC)c3)C2)cc1OC` (stereo not given), the growth in [1] is 107%; in [2] it was 124%; in test [3] it was 103%; in [4], 109%; in [19], 105%; in test [6], 85.4%. In addition, the growth in test [7] is 101%; in [8], 97.1%; in [9] it was 94.1%; in test [10] it was 113%; in test [12], 99.1%; in test [20] it was 101%. In addition, the growth in test [13] is 86.2%; in test [14] it was 90%; in test [15], 91.3%; in test [16], 98.7%; in [17], 90.9%; in test [18], 91.2%.
In the case of `CC(=O)Nc1ccc(-c2nc3cc(-c4ccc(O)cc4)ccc3n2C)cc1`, the growth in [1] is 59.2%; in test [2] it was 90.1%; in test [3], 65.4%; in [4] it was 83.8%; in test [19] it was 36.4%; in [6], 1.22% (active). Moreover, the growth was 69.7% in test [7]; 50.3% in [8]; 71.3% in test [9]; 54.9% in [10]; 15.5% in [11]; 68.4% in test [12]. Also, the growth in [20] was 53.4%; in test [13], 66.7%; in test [14], 68.1%; in test [15], 47.1%; in [16], 49.2%; in test [17], 80.8%. Further, the growth in test [18] was 63.9%.
As to `C=C1CC[C@@H]2[C@]3(C)COC(c4cn(-c5ccccc5)nc4-c4cccc([N+](=O)[O-])c4)O[C@@H]3CC[C@@]2(C)[C@@H]1C/C=C1/C(=O)OC[C@H]1O` (stereo not given in full), the growth in test [1] is -62.1% (active); in test [2], -48.6% (active); in test [3], 90%; in [4], 10.8%; in test [19], -84.3% (active); in test [6], -79.3% (active). Besides, the growth in test [7] is 30.7%; in [8], -35.8% (active); in [9] it was -64.2% (active); in [10] it was 44.3%; in test [11], -12.7% (active); in test [12], -67.6% (active). For the same molecule, the growth in test [13] was -84.2% (active); in test [14], 46%; in test [15] it was -46.5% (active); in test [16], -96.4% (active); in test [17], -68% (active); in test [18], -51.2% (active).
